Laboratory results from ChEMBL document CHEMBL2218924, “A broad activity screen in support of a chemogenomic map for kinase signalling research and drug discovery” (Biochem J, 2013).

Key:
[1] = target: Serine/threonine-protein kinase SIK1 (Homo sapiens) (UniProt P57059); settings: at 10 µM
[2] = target: SRSF protein kinase 1 (Homo sapiens) (UniProt Q96SB4); settings: at 1 µM
[3] = target: SRSF protein kinase 1 (Homo sapiens) (UniProt Q96SB4); settings: at 10 µM
[4] = target: SRSF protein kinase 2 (Homo sapiens) (UniProt P78362); settings: at 1 µM
[5] = target: SRSF protein kinase 2 (Homo sapiens) (UniProt P78362); settings: at 10 µM
[6] = target: Serine/threonine-protein kinase 33 (Homo sapiens) (UniProt Q9BYT3); settings: at 1 µM
[7] = target: Serine/threonine-protein kinase 33 (Homo sapiens) (UniProt Q9BYT3); settings: at 10 µM
[8] = target: Serine/threonine-protein kinase PLK2 (Homo sapiens) (UniProt Q9NYY3); settings: at 1 µM
[9] = target: Serine/threonine-protein kinase PLK2 (Homo sapiens) (UniProt Q9NYY3); settings: at 10 µM
[10] = target: Tyrosine-protein kinase SYK (Homo sapiens) (UniProt P43405); settings: at 1 µM

Serine/threonine-protein kinase SIK1 (Homo sapiens), sequence (P57059 whole entry): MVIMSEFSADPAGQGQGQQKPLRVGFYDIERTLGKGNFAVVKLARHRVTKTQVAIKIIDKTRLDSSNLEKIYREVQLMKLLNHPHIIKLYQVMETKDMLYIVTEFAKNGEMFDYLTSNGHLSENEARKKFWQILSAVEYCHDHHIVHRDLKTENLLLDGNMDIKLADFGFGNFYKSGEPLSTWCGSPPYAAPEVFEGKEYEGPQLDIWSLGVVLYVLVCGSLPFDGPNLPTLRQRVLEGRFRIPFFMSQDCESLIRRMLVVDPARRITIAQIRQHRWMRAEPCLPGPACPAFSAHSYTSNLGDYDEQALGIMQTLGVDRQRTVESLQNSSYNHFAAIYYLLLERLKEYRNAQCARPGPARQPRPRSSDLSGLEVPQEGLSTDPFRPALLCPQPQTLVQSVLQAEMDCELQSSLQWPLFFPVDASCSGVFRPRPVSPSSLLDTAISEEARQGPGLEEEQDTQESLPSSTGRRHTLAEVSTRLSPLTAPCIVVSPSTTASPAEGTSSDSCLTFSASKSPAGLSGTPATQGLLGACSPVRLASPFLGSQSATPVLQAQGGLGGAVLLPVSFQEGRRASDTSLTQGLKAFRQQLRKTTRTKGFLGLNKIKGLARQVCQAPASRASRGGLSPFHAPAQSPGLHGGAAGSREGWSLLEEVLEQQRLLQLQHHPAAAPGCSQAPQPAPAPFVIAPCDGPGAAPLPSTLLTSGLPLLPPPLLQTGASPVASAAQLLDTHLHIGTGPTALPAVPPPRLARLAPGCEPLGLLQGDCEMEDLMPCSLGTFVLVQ
SRSF protein kinase 2 (Homo sapiens), sequence (P78362 whole entry, looked up): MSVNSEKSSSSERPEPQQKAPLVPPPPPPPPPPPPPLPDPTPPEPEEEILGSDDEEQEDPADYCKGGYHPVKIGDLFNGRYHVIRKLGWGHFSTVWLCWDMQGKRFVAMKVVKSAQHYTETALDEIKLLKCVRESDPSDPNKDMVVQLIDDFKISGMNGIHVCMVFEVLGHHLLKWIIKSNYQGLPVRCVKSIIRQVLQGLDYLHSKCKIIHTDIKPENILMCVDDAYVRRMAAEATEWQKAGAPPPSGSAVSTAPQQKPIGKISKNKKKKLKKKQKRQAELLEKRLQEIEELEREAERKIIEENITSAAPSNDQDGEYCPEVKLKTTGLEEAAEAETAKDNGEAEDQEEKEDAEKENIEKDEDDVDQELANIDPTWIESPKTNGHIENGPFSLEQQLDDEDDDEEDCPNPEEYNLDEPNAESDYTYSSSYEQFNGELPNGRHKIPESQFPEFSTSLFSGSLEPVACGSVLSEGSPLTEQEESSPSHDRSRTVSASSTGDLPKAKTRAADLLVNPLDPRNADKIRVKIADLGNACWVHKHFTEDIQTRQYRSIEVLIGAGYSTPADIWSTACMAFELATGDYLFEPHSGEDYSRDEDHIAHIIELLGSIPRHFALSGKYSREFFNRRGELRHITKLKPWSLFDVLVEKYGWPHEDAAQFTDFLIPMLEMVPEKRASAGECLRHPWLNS
Serine/threonine-protein kinase 33 (Homo sapiens), sequence (Q9BYT3 whole entry, looked up): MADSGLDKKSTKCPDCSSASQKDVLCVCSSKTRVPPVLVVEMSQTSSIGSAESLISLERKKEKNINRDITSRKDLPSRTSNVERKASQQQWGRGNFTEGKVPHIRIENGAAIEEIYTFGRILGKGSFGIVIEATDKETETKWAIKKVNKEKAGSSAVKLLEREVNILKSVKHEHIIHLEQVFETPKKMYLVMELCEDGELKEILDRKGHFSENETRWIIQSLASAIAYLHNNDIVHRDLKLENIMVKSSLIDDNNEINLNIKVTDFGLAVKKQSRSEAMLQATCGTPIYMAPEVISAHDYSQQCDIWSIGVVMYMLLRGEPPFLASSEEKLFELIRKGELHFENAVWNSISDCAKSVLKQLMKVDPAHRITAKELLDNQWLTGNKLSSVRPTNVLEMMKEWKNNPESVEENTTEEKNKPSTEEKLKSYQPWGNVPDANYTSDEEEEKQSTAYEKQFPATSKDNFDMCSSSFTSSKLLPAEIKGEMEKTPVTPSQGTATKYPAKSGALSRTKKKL
Serine/threonine-protein kinase PLK2 (Homo sapiens), sequence (Q9NYY3 whole entry, looked up): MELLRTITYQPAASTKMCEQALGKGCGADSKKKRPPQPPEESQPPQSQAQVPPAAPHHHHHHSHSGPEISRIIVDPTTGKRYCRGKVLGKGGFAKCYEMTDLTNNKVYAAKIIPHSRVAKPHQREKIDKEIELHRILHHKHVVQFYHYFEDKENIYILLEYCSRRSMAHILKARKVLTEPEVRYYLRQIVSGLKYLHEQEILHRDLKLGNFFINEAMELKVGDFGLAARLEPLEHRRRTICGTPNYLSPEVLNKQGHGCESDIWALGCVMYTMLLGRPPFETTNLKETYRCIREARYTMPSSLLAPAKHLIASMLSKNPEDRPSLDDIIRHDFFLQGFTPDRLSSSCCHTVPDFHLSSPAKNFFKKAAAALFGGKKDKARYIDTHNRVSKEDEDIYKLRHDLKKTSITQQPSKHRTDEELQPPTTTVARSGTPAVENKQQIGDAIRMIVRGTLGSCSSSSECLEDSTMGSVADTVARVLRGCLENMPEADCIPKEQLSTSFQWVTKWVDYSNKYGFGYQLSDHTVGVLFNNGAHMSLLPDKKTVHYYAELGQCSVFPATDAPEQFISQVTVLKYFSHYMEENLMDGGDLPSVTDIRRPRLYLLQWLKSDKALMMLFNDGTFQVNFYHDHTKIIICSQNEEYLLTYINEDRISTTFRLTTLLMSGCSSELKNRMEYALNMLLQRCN
SRSF protein kinase 1 (Homo sapiens), sequence (Q96SB4 whole entry): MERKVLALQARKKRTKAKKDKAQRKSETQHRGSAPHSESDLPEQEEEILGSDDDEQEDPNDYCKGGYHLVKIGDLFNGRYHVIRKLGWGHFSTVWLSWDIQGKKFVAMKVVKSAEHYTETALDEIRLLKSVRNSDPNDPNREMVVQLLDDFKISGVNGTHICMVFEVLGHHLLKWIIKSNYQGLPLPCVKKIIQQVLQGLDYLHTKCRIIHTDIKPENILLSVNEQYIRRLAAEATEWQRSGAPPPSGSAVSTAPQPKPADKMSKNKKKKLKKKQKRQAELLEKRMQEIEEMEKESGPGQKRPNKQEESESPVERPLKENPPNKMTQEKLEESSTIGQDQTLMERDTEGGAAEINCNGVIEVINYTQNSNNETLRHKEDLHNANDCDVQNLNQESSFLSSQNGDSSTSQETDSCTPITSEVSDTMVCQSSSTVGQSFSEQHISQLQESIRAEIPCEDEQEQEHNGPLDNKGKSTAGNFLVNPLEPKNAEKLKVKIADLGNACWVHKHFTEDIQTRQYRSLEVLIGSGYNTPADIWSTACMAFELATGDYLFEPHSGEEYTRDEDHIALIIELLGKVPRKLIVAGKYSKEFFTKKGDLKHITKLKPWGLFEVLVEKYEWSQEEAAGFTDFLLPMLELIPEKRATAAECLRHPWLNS

CC(C)n1cnc2/c(=N/c3cccc(Cl)c3)nc(NCCO)[nH]c21
residual activity [1]: 28%
residual activity [2]: 41%
residual activity [3]: -2%
residual activity [4]: 27%
residual activity [5]: 2%
residual activity [6]: 78%
residual activity [7]: 28%
residual activity [8]: 61%
residual activity [9]: 22%
residual activity [10]: 79%

N#Cc1cnc2cnc(NCc3cccnc3)cc2c1Nc1ccc(F)c(Cl)c1
residual activity [1]: 97%
residual activity [2]: 100%
residual activity [3]: 78%
residual activity [4]: 102%
residual activity [5]: 76%
residual activity [6]: 99%
residual activity [7]: 77%
residual activity [8]: 101%
residual activity [9]: 101%
residual activity [10]: 2%

NC(=O)c1ccc2[nH]c(-c3ccc(Oc4ccc(Cl)cc4)cc3)nc2c1
residual activity [1]: 107%
residual activity [2]: 94%
residual activity [3]: 64%
residual activity [4]: 81%
residual activity [5]: 76%
residual activity [6]: 96%
residual activity [7]: 85%
residual activity [8]: 90%
residual activity [9]: 93%
residual activity [10]: 109%

O=C1NC(=O)/C(=C/c2ccc3c(c2)OC(F)(F)O3)S1
residual activity [1]: 119%
residual activity [2]: 118%
residual activity [3]: 98%
residual activity [4]: 102%
residual activity [5]: 84%
residual activity [6]: 106%
residual activity [7]: 109%
residual activity [8]: 112%
residual activity [9]: 95%
residual activity [10]: 121%

CCN(CC)CCCCN1c2ccccc2Oc2ccc(Cl)cc21
residual activity [1]: 59%
residual activity [2]: 101%
residual activity [3]: 117%
residual activity [4]: 104%
residual activity [5]: 82%
residual activity [6]: 107%
residual activity [7]: 109%
residual activity [8]: 109%
residual activity [9]: 104%
residual activity [10]: 137%

CO[C@@H]1[C@H](N(C)C(=O)c2ccccc2)C[C@H]2O[C@]1(C)n1c3ccccc3c3c4c(c5c6ccccc6n2c5c31)C(=O)NC4
residual activity [1]: 2%
residual activity [2]: 78%
residual activity [3]: 55%
residual activity [4]: 64%
residual activity [5]: 48%
residual activity [6]: 25%
residual activity [7]: 13%
residual activity [8]: 100%
residual activity [9]: 86%
residual activity [10]: 2%

O=c1c2ccccc2[nH]c(=S)n1CCN1CCC(=C(c2ccc(F)cc2)c2ccc(F)cc2)CC1
residual activity [1]: 80%
residual activity [2]: 81%
residual activity [3]: 81%
residual activity [4]: 108%
residual activity [5]: 97%
residual activity [6]: 103%
residual activity [7]: 99%
residual activity [8]: 113%
residual activity [9]: 101%
residual activity [10]: 125%

N#C/C(=C(\N)Sc1ccc(N)cc1)c1ccccc1C(F)(F)F
residual activity [1]: 85%
residual activity [2]: 99%
residual activity [3]: 99%
residual activity [4]: 108%
residual activity [5]: 82%
residual activity [6]: 92%
residual activity [7]: 93%
residual activity [8]: 100%
residual activity [9]: 98%
residual activity [10]: 73%

CC[n+]1c(/C=C/N(C)c2ccccc2)n(-c2ccccc2)c2ccc(-c3nc4ccccc4s3)cc21
residual activity [1]: 125%
residual activity [2]: 114%
residual activity [3]: 124%
residual activity [4]: 106%
residual activity [5]: 99%
residual activity [6]: 89%
residual activity [7]: 82%
residual activity [8]: 91%
residual activity [9]: 95%
residual activity [10]: 103%

O=C1NC(=O)c2c1c1c3ccccc3[nH]c1c1[nH]c3cc(Br)ccc3c21
residual activity [1]: 83%
residual activity [2]: 82%
residual activity [3]: 96%
residual activity [4]: 83%
residual activity [5]: 77%
residual activity [6]: 94%
residual activity [7]: 88%
residual activity [8]: 93%
residual activity [9]: 94%
residual activity [10]: 104%

c1ccc2c(-c3ccncc3)c[nH]c2c1
residual activity [1]: 85%
residual activity [2]: 108%
residual activity [3]: 108%
residual activity [4]: 89%
residual activity [5]: 97%
residual activity [6]: 98%
residual activity [7]: 93%
residual activity [8]: 107%
residual activity [9]: 94%

CC(C)n1cnc2c(NCc3ccccc3)nc(NCCCO)nc21
residual activity [1]: 100%
residual activity [2]: 78%
residual activity [3]: 37%
residual activity [4]: 93%
residual activity [5]: 37%
residual activity [6]: 93%
residual activity [7]: 71%
residual activity [8]: 94%
residual activity [9]: 88%
residual activity [10]: 103%

O=c1cc(-c2cccc3c2Sc2ccccc2S3)oc(N2CCOCC2)c1
residual activity [1]: 83%
residual activity [2]: 101%
residual activity [3]: 83%
residual activity [4]: 107%
residual activity [5]: 91%
residual activity [6]: 97%
residual activity [7]: 87%
residual activity [8]: 93%
residual activity [9]: 96%
residual activity [10]: 104%

COc1cc2ncnc(Nc3ccc(O)c(Br)c3)c2cc1OC
residual activity [1]: 22%
residual activity [2]: 103%
residual activity [3]: 100%
residual activity [4]: 93%
residual activity [5]: 88%
residual activity [6]: 76%
residual activity [7]: 45%
residual activity [8]: 93%
residual activity [9]: 85%
residual activity [10]: 99%

COc1cccc(-c2cc(=O)c3ccccc3o2)c1N
residual activity [1]: 124%
residual activity [2]: 104%
residual activity [3]: 109%
residual activity [4]: 104%
residual activity [5]: 88%
residual activity [6]: 100%
residual activity [7]: 97%
residual activity [8]: 108%
residual activity [9]: 104%
residual activity [10]: 104%

Cc1nc(-c2ccccc2)c(-c2ccncc2)o1
residual activity [1]: 100%
residual activity [2]: 111%
residual activity [3]: 109%
residual activity [4]: 98%
residual activity [5]: 81%
residual activity [6]: 103%
residual activity [7]: 102%
residual activity [8]: 108%
residual activity [9]: 104%
residual activity [10]: 112%
